# Source: PubChem
# POLK inh: blocks human DNA polymerase kappa activity; purified Pol kappa, fluorescent DNA synthesis assay, 10 min; Q9UBT6; hit rate 0.53% among 400,000; Potency, µM (doses to about 107 µM), for the others: at the top dose activity, negative = inhibition, actives largely listed as inhibitors; further: on the % scale 0 is the no-effect control and ±100 the full control effect
#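 Activity was followed as the change in fluorescence between reads at 0 and 10 min after starting the reaction with 50 nM substrate. Beforehand, 10 nM polymerase had been preincubated with compound for 15 min at room temperature.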
# Pol beta inh: blocks human DNA polymerase beta activity. Pol beta primer extension/strand displacement, fluorescence kinetic. P06746. Potency, µM (titrated, usually from 114 µM), for the others: at the top dose activity change, negative = inhibition, actives largely listed as inhibitors. hit rate 1.3% among 340,000; further: on the % scale 0 is the no-effect control and ±100 the full control effect
#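 10 nM enzyme + cpd, 15 min RT; start with substrate 50 nM final; read 0 min and after 10 min RT. Corrected, normalized data; 4-parameter Hill curve fit.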
# FEN1 inh: human FEN1 inhibition; P39748; hit rate 0.35% among 390,000; Recombinant FEN1 flap cleavage, fluorescence, 15 min; AID 588795; Potency, µM (top dose mostly 114 µM), for the others: at the highest dose activity change, negative = inhibition, most hits filed as inhibitors; further: on the % scale 0 is the no-effect control and ±100 the full control effect; nearly all actives have a fitted effect of over 65% in size
# Target sequence (P39748 whole entry, looked up): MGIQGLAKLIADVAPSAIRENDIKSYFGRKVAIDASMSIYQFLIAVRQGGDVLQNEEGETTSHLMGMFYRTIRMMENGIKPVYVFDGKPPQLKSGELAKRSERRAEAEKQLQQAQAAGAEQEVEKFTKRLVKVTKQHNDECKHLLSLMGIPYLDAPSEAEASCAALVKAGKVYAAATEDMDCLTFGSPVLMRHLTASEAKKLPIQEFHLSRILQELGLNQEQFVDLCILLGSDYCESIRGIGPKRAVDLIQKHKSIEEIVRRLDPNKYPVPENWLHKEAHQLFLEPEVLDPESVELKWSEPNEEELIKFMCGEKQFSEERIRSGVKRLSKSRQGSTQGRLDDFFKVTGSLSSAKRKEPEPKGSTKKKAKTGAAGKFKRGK
#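 Enzyme 10 nM, 15 min RT preincubation with compound; start with substrate 50 nM final; reads at 0 and 15 min; qHTS titration, four-parameter Hill fit.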
# TDP1 inh: TDP1 (human) enzyme inhibition; Q9NUW8; recombinant TDP1, AlphaScreen DNA substrate cleavage; Potency, µM (doses to about 130 µM), inactives show at the top dose activity change, negative = inhibition, hits mostly inhibitors; hit rate 0.28% among 350,000; AID 485290; further: on the % scale 0 is the no-effect control and ±100 the full control effect; nearly all actives have a fitted effect of over 40% in size
#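 Tdp1 1 nM final; 15 min RT w/ cpd; substrate 15 nM, 5 min; beads 10 ug/ml, 10 min; AlphaScreen read. Neg ctrl: no enzyme.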
# POLI inh: DNA polymerase iota (human) inhibition; AID 588590; Potency, µM (doses to about 115 µM), without a hit: top-dose activity, negative = inhibition, actives largely listed as inhibitors; Pol iota fluorescent replication assay, 10 min; hit rate 1% among 390,000; Q9UNA4
#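 Pol iota at 10 nM preincubated 15 min with compounds at room temperature; reaction started with fluorescent substrate, 50 nM final. Fluorescence read kinetically at 0 and 10 min; buffer-only wells as negative control.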
# Pol eta inh: DNA polymerase eta (human) inhibition. Potency, µM (titrated, usually from 114 µM), for the others: at the top dose activity change, negative = inhibition, usual class: inhibitors. hit rate 1.2% among 390,000. Q9Y253. recombinant Pol eta, fluorescent DNA replication assay. AID 588591; further: on the % scale 0 is the no-effect control and ±100 the full control effect
#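 Pol eta (10 nM) was preincubated with compounds for 15 min at room temperature, after which fluorescent replication substrate (50 nM final) was added to start the reaction. Fluorescence was read kinetically at 0 and 10 min.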
# * = called active by the depositor; ? = inconclusive; · = no result shown; [ ] = remark or other dose. The list is not random: actives were taken first. Their share in the collection is about 2.4%. The call rests on the fitted dose curve; in most records, active means well fitted curve in the direction sought with a large enough effect; inconclusive means small, poorly fitted or top-dose-only effect, or another doubt; inactive means no such curve, though single readings can be large; an effect the other way counts as inactive or inconclusive. Potency means the concentration at half of the fitted maximal effect.
SMILES,POLK inh,Pol beta inh,FEN1 inh,TDP1 inh,POLI inh,Pol eta inh
CCCCn1c(SCC(=O)c2ccc(O)c(O)c2)nc2ccsc2c1=O,-22%,?,7%,6%,?,8.9µM*
CCCN(CC(=O)Nc1ccccc1C)C(=O)Cc1c(C)nc2ccccc2c1C,-32%,·,18%,-11%[56.1 µM],79µM*,?
COc1cccc2cc(C(=O)Nc3ccc(CC(=O)O)cc3)c(=O)oc12,-22%,-16%,-11%,1%,-29%,-19%
COc1ccc(Cn2c(C3CCCCC3)nc3c(c(=O)c4ccccc4n3C)c2=O)cc1,-3%,4.5µM*,1%,-1%,18%,?
COc1ccc([N+](=O)[O-])cc1NC(=O)CCS(=O)(=O)c1ccc(Br)cc1,?,16µM*,-15%,·,9%,50µM*
COC(=O)/C=C/c1cc(O)ccc1O,-3%[19.4 µM],·,·,6%,·,·
O=C(O)COc1ccccc1/C=N/NC(=O)c1cc2ccccc2cc1O,?,-11%,-18%,7%,14µM*,-5%
COCCN(C(=O)COC(=O)/C=C/c1ccco1)c1c(N)n(Cc2ccccc2)c(=O)[nH]c1=O,-32%,28µM*,-3%,25µM*,?,?
CCCCCCCCCCCCN1[C@@H](CC(=O)O)c2cc(C(F)(F)F)ccc2S1(=O)=O,?,·,-35%,·,?,45µM*
Cc1ccccc1NC(=O)/C(C#N)=C\c1cccnc1,0%,0%,-12%,1%,18%,6%
O=C1CC(NS(=O)(=O)c2ccc([N+](=O)[O-])cc2)CN1c1ccc2c(c1)OCCO2 (stereo unspecified),-8%,·,-5%,·,17%,2%
COc1cc(C2CC(=O)N(CC(=O)Nc3ccccc3F)c3ccccc3S2)cc(OC)c1OC (stereo unspecified),0%,29%,8%,-1%,31%,-18%
CCCN(CC(=O)Nc1ccccc1C)C(=O)Cc1c[nH]c2ccccc12,2%,·,7%,·,4%,-8%
O=C(CNC(=O)c1cccc(F)c1)N/N=C/c1cc(Br)ccc1OC(=O)/C=C/c1ccco1,-9%[60.1 µM],35µM*,-22%,0%,?,9%
O=C(O)CCn1cnc2onc(-c3ccccc3Cl)c2c1=O,-15%,22µM*,14%,1%,6%,-4%
COc1cc2c(cc1OC)C1O[C@](c3ccsc3)(C2)Oc2cc(-c3ccccc3)oc(=O)c21,·,13µM*,·,·,·,·
Cc1cc(NC(=O)COC(=O)C2CC(=O)N(c3ccc(Cl)cc3)C2)no1 (stereo unspecified),-8%,20%,-18%,6%,3%,0%
Cc1ccc(-n2c(CCC(=O)O)ccc2-c2cccs2)cc1Cl,2%,2.5µM*,-4%,·,?,1%
Cc1ccc(C2CC(=O)N3CN(c4ccc(Br)cc4)CSC3=C2C#N)o1 (stereo unspecified),-7%,32µM*,-7%,-7%,?,4%
CC(C)(O)C#Cc1ccc(CNC[C@H]2O[C@@H](n3cnc(C(N)=O)n3)[C@H](O)[C@@H]2O)s1,19%,·,-3%,·,35%,-5%
O=C1C=C(N2CCN(c3ccccn3)CC2)C(=O)c2c(O)ccc(O)c21,-12%,·,-6%,·,-4%,10%
O=C(COC(=O)c1ccc([N+](=O)[O-])o1)Nc1cccc2ccccc12,-39%,?,?,7%,-1%,1%
COc1ccc(C(=O)CC(c2ccccc2)C2C(=O)CCCC2=O)cc1 (stereo unspecified),-20%,-19%,-19%,-7%,?,79µM*
CC(C)Oc1ccc(/C(O)=C2/C(=O)C(=O)N(Cc3cccnc3)C2c2ccco2)cc1 (stereo unspecified),-7%,32µM*,-5%,-1%,?,3%
O=C1CCc2cc(S(=O)(=O)Nc3cccc(Br)c3)ccc2N1,·,·,·,0%,·,·
SMILES,POLK inh,Pol beta inh,FEN1 inh,TDP1 inh,POLI inh,Pol eta inh
Cc1nc(SCC(=O)NC(=O)NCc2ccco2)nc(C)c1C,-14%,18µM*,-7%,-6%,?,-21%
O=C(NCCCN1CCOCC1)c1ccc2c(c1)N(Cc1c(F)cccc1Cl)C(=O)c1ccccc1S2,2%,-11%,12%,7%,19%,-13%
Cc1cccc(CNC(=O)CCCN2C(=O)CCn3nc(-c4cn(C)c5ccccc45)cc32)c1,-4%[60.1 µM],-6%,-3%,5%,-2%,8%
CNC(=O)c1c(NC(=O)c2nc3ccccc3s2)sc2c1CCC2,·,45µM*,·,7%,·,·
CC[N+](CC)(CC)c1ccc(/C=C/c2ccnc3ccccc23)cc1,45µM*,·,?,·,?,·
COc1ccc(NC(=O)COC(=O)c2ccc(C)c(S(=O)(=O)N3CCCCC3)c2)cc1,-11%,·,-20%,40µM*,?,-9%
CC(NC(=O)COC(=O)/C=C/c1ccc([N+](=O)[O-])cc1)c1ccccc1 (stereo unspecified),?,29%,-100%,1%,89µM*,-35%
CCCc1ccc(C(=O)NNC(=O)c2ccc(Cl)cc2)cc1,-28%,32µM*,3%,7%,?,?
Cc1ccc(NC(=O)c2cccc3c(=O)c4c([nH]c23)CCCC4)c(C)c1,9%,6%,-3%,6%,15%,-12%
O=C1C[C@@H](c2ccc(O)c(O)c2)Oc2c1ccc(O[C@@H]1O[C@H](CO)[C@@H](O)[C@H](O)[C@H]1O)c2O,2.7µM*,·,·,-8%,·,·
CC(C)CC1C(=O)N(Cc2cn(CC3CCCCC3)nn2)CCS(=O)(=O)N1Cc1ccc(-c2ccncc2)cc1 (stereo unspecified),·,·,·,·,·,-9%
COc1ccc(NC(=O)c2csnn2)cc1Cl,1%,-6%,-2%,-4%,23%,·
CCOc1ccc(C2NC(=O)c3c(COC)cc(C)nc3N2Cc2ccccc2)cc1OC (stereo unspecified),4%,9%,3%,3%,59%,-13%
CCc1ccc(S(=O)(=O)c2cnc3ccc(OC)cc3c2N2CCCC(C)C2)cc1 (stereo unspecified),-3%,?,1%,0%,10%,-26%
O=C1ON=C(c2ccccc2)/C1=C/c1ccco1,28µM*,25µM*,?,3%,22µM*,?
O=C1CNC(=O)/C(=C/c2ccco2)N1,79µM*,-15%,-1%,·,?,-1%
Cc1cc(Cl)ccc1NS(=O)(=O)c1cc2[nH]c(=O)c(=O)[nH]c2cc1C,-9%,39%,-18%,-2%,16%,-8%
Cc1cc(C)nc(SCCc2ccncc2)n1,2%,-2%,-3%,3%,22µM*,-11%
CCC/C=C(\CCC)C(NC(=O)c1ccccc1)c1ccccc1 (stereo unspecified),·,·,·,7%,·,·
CC(OC(=O)c1cccc(O)c1)C(=O)N(C)Cc1ccccc1 (stereo unspecified),-3%,·,-3%,·,14%,0%
O=C(O)C1C(c2ccccc2)C(C(=O)OCc2ccco2)C1c1ccccc1 (stereo unspecified),-26%,?,-15%,-5%,?,79µM*
Cc1ccc(NS(=O)(=O)c2cc3c(cc2N(C)C)CCC(=O)N3)cc1C,·,·,·,0%,·,·
